Screening results as filed in PubChem BioAssay.
Shown are actives, neighbours in structure and some others; about 8% of the full set was active somewhere.
SW480 rerep = induces DNA re-replication in SW480 colon adenocarcinoma cells. Potency, µM (titrated, usually from 46.1 µM), without a hit: at the highest dose re-replication activation, most hits filed as activators. 340,000 compounds, 1.8% hits. SW480 DNA re-replication, Hoechst DNA content imaging, 48 h. AID 624297; further: % of control where 0% means no effect; nearly all actives have a fitted effect of over 55% in size
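Treated cells incubate 48 hr (37 C, 5% CO2), are stained 40 min with Hoechst, and nuclear fluorescence is enumerated; a rise in nuclei with high DNA signal marks re-replication.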
HT1080 IDH1KD tx = toxicity to HT-1080 IDH1 knockdown cells (counter line); HT-1080 IDH1 knockdown viability, ATP luminescence, 48 h; Potency, µM (series often up to 46.1 µM), without a hit: top-dose activity, negative = toxicity, usual class: cytotoxic; 360,000 compounds, 2% hits;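 further: 0% = DMSO wells and -100% = cell-free medium wells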
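Luminescent ATP read-out (CellTiter-Glo, 10 min at room temperature) after 48 h compound exposure at 37 °C gave viability of IDH1-knockdown HT-1080 cells. Activity was normalised to DMSO and cell-free wells, then fitted as concentration-response curves.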
KB-V1 MDR tox = KB-V1 MDR subline cytotoxicity; KB-V1 MDR cells viability, CellTiter-Glo, 72 h; 400,000 compounds, 3.4% hits; Potency, µM (doses to about 46.1 µM), hits mostly cytotoxic; AID 1347076; further: on the % scale 0 is the no-effect control and ±100 the full control effect; nearly all actives have a fitted effect of over 60% in size
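qHTS viability screen in drug-selected KB-V1 MDR cells: 72 h compound treatment at 37 degrees C, ATP luminescence end point.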
MCF10A rerep = induces DNA re-replication in MCF 10a normal breast cells. MCF 10A DNA re-replication, Hoechst nuclear intensity, 48 h. Potency, µM (titrated, usually from 46.1 µM), for inactives: at the top dose activity, positive = re-replication, most hits filed as activators. 350,000 compounds, 2.9% hits; further: % of control where 0% means no effect; nearly all actives have a fitted effect of over 50% in size
HT1080-NT tox = kills 2HG-producing HT-1080-NT fibrosarcoma cells; HT-1080-NT fibrosarcoma viability, CellTiter-Glo ATP luminescence, 48 h; Potency, µM (series often up to 46.1 µM), for the others: at the highest dose activity, negative = less viability, most hits filed as cytotoxic; 360,000 compounds, 1.6% hits;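 further: NT is the 2HG producing partner of a matched IDH1 knockdown line; 0% = DMSO-treated cells and -100% = media-only wells without cells; nearly all actives have a fitted effect of over 55% in size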
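HT-1080-NT; 750 cells/well; 5% FBS RPMI; 48 h compound, 37 degrees C; CellTiter-Glo luminescence; curve fitting and curve-class assignment.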
KB-3-1 tox = kills parental KB-3-1 adenocarcinoma cells; KB-3-1 viability, CellTiter-Glo ATP luminescence, 72 h; Potency, µM (top dose mostly 46.1 µM), actives largely listed as cytotoxic; 400,000 compounds, 1.4% hits; AID 1347075; further: on the % scale 0 is the no-effect control and ±100 the full control effect; nearly all actives have a fitted effect of over 60% in size
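Cytotoxicity measured as CellTiter-Glo luminescence after 72 h at 37 C. Compound titrations were pinned onto drug-naive KB-3-1 parental adenocarcinoma cells grown in DMEM with 10% FBS, and normalized data fitted to concentration-response curves.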
* = called active by the depositor; ! = a repeat was not active. The call rests on the fitted dose curve; in most records, active means well fitted curve in the direction sought with a large enough effect; inconclusive means small, poorly fitted or top-dose-only effect, or another doubt; inactive means no such curve, though single readings can be large; an effect the other way counts as inactive or inconclusive. Potency means the concentration at half of the fitted maximal effect.

Cc1ccc2c(c1)N(C)/C(=C/c1cccc[n+]1CCO)S2 was read as SW480 rerep -7%, HT1080 IDH1KD tx inconclusive, KB-V1 MDR tox inactive, MCF10A rerep -11%, HT1080-NT tox inconclusive and KB-3-1 tox 1.8µM*.
Screening Cc1ccccc1NC(=S)N(C)Cc1cn(C)c2ccccc12 returned SW480 rerep 0%, HT1080 IDH1KD tx 5%, KB-V1 MDR tox 18µM*, MCF10A rerep 1%, HT1080-NT tox -1% and KB-3-1 tox inactive.
Screening O=C(NC(=S)Nc1ccc(N2CCCCC2)c(Cl)c1)c1ccc2c(c1)OCCO2 returned SW480 rerep inconclusive, HT1080 IDH1KD tx 18µM*, KB-V1 MDR tox inconclusive, MCF10A rerep 9.2µM*, HT1080-NT tox 12µM* and KB-3-1 tox 1.2µM*.
`O=S1(=O)c2cccc3cccc(c23)N1CCCN1CCN(c2ccc(F)cc2)CC1` gave SW480 rerep -4% and MCF10A rerep inconclusive.
COc1ccc(CCn2c3c(c(=O)[nH]c2=S)CN(Cc2ccccc2)CN3)cc1OC was read as HT1080 IDH1KD tx -15% and HT1080-NT tox -1%.
`CCN(CC)c1c2c(c(C#N)c3nc4ccccc4n13)CCC2` gave SW480 rerep 20%, HT1080 IDH1KD tx 6%, KB-V1 MDR tox 3.7µM*, MCF10A rerep 12%, HT1080-NT tox 2% and KB-3-1 tox inactive.
O=C1N(Cc2ccccc2Cl)c2ccccc2C1(O)c1c[nH]c2ccccc12 (stereo not drawn) was read as KB-V1 MDR tox inconclusive and KB-3-1 tox inactive.
`O=S1(=O)N=C(Oc2cccc(-c3ccccc3)c2)c2ccccc21` gave KB-V1 MDR tox inactive and KB-3-1 tox inactive.
Screening O=[N+]([O-])c1ccc(N/N=C/c2cccc(O)c2O)c(S(=O)(=O)N2CCOCC2)c1 returned SW480 rerep 4.1µM*, HT1080 IDH1KD tx -8%, KB-V1 MDR tox inconclusive, MCF10A rerep 22%, HT1080-NT tox -13% and KB-3-1 tox inconclusive.
For Cc1nn(CC(=O)NCc2ccc(N(C)C)cc2)c(=O)c2nn(-c3ccccc3)c(C)c12 the results were KB-V1 MDR tox inconclusive and KB-3-1 tox inactive.
Cc1ccc2nc(-c3ccc(NC(=O)CSc4nc(N)cc(=O)[nH]4)cc3)sc2c1 was read as SW480 rerep 3.7µM*, HT1080 IDH1KD tx 12µM*, KB-V1 MDR tox inactive, MCF10A rerep 10%, HT1080-NT tox 9.2µM* and KB-3-1 tox inconclusive.
For O=C(CNc1ccccc1Cl)Nc1cc(S(=O)(=O)N2CCOCC2)ccc1Cl the results were SW480 rerep 5%, HT1080 IDH1KD tx 0%, KB-V1 MDR tox inactive, MCF10A rerep -3%, HT1080-NT tox -4% and KB-3-1 tox inactive.
Cc1ccc(C(=O)c2ccc([N+](=O)[O-])cc2)cc1C was read as SW480 rerep 0%, HT1080 IDH1KD tx 12%, KB-V1 MDR tox inactive, MCF10A rerep 1%, HT1080-NT tox 6% and KB-3-1 tox inactive.
Screening O=C(Nc1ccc(S(=O)(=O)NC2=NCCCCC2)cc1)c1ccc(C(F)(F)F)cc1 returned SW480 rerep 1%, HT1080 IDH1KD tx -11%, KB-V1 MDR tox 21µM*, MCF10A rerep 5%, HT1080-NT tox -2% and KB-3-1 tox 21µM*.
CCCCCCC(O)C/C=C/CCCCCCCC(=O)O (stereo not drawn) was read as SW480 rerep -1% and MCF10A rerep inconclusive.
CC(=O)Nc1ccc(NC(=O)C2Cc3ccccc3N2C(=O)c2ccccc2)cc1 (stereo not drawn) was read as KB-V1 MDR tox inactive and KB-3-1 tox inactive.
CC(C)C(OC(=O)CN1C(=O)COc2ccccc21)C(=O)NC1CCCC1 (stereo not drawn) was read as SW480 rerep -7%, HT1080 IDH1KD tx 2%, KB-V1 MDR tox 6.5µM*, MCF10A rerep -2%, HT1080-NT tox 15% and KB-3-1 tox inactive.
